Results taken from PubChem BioAssay (NCATS).
Records with an inconclusive call do not appear. Activity calls are given as the source filed them. Calls come from the whole dose curve; as a rule, active = well fitted cell-killing curve with a large enough effect; inconclusive = small, poorly fitted or top-dose-only effect, or effect the other way; inactive = no such curve, though single readings can be large or run the other way. Non-standard residues stand in square brackets, D forms with d. Residues, ends and D or L forms follow the SMILES beside them. *: point of attachment. Nva = CCC[C@H](N)C(=O)O; Cbz = O=C(OCc1ccccc1)*

Experiment: Quantitative High-Throughput drug screen in 47 multiple myeloma cell lines against the NCATS MIPE library collection: KMS27_JCRB cell viability assay (AID 1918970); note: nearly all actives have a fitted effect of over 30% in size
Conditions: KMS27 myeloma cells, CellTiter-Glo ATP viability, 48 h; viability (% of DMSO): at 45.8 µM (top of the series)
Text: PI: Beverly A. Mock Ph.D.
Laboratory of Cancer Biology and Genetics,
Center for Cancer Research, National Cancer Institute,
National Institute of Health, Bethesda, Maryland
Drug resistance and disease progression are common in multiple myeloma (MM) patients, underscoring the need for new therapeutic combinations. […] We hypothesized that effective combinations would reduce MYC expression and enhance p16 activity. […] These preclinical data identify potentially useful drug combinations for evaluation in drug-resistant MM and reveal potential mechanisms of combined drug sensitivity.
Described herein is the primary MIPE qHTS used to cherrypick compounds. Validated compounds were then further tested for potential synergistic activiy.
[1] Peat TJ, Gaikwad SM, Dubois W, Gyabaah-Kessie N, Zhang S, Gorjifard S, Phyo Z, Andres M, Hughitt VK, Simpson RM, Miller MA, Girvin AT, Taylor A, Williams D, D'Antonio N, Zhang Y, Rajagopalan A, Flietner E, Wilson K, Zhang X, Shinn P, Klumpp-Thomas C, McKnight C, Itkin Z, Chen L, Kazandijian D, Zhang J, Michalowski AM, Simmons JK, Keats J, Thomas CJ, Mock BA. Drug combinations identified by high-throughput screening promote cell cycle transition and upregulate Smad pathways in myeloma. […] Epub 2023 Jun 24. PMID: 37356470; PMCID: PMC10408729.
SEQUENCE No. (e.g., 1, 2, 3, etc.); […] (e.g., Cells, Incubation, Reagent, etc.); VALUE and DESCRIPTION.
1; Cells; 5 uL; white, solid bottom 1536-well Greiner assay plate.
2; Compounds; 23 nL; Kalypsis pin tool (Wako USA) equipped with a 1536-well pin head to transfer to the assay plates.
3; Incubation; 48 hours; 37C incubation.
4; Reagent;5uL; CellTiter Glo (Promega).
5; Detector; 425V; Luminescence; Viewlux PerkinElmer.
NOTES (numbers refer to Sequence numbers above)
1. The cell-based screening methods employed in this study were like those previously published. Briefly, the corresponding myeloma cell lines were screened in 1,536-well plates with 500 cells, 5-uL per well for inhibition of cell viability (assessed by measuring ATP levels with CellTiterGlo).
2. NCATS MIPE 4.0 library of approved and investigational drugs were added using the Kalypsis pin tool. Wells treated with DMSO only for 100% viability and media only wells for 0% viability were used as controls.
3. The assay plates were covered and incubated for 48 hours in a 37C, 5% CO2 incubator with controlled humidity.
4. After 48 hours, CellTilter-GloTM luminescent substrate mix (Promega) reagent was added to the assay plate and plates we incubated for 5 min at room temperature.
5. Signal was measured as median relative luminescence units on a ViewLux (PerkinElmer) multiplate reader.
[1] Heske CM, Davis MI, Baumgart JT, Wilson K, Gormally MV, Chen L, Zhang X, Ceribelli M, Duveau DY, Guha R, Ferrer M, Arnaldez FI, Ji J, Tran HL, Zhang Y, Mendoza A, Helman LJ, Thomas CJ. Matrix Screen Identifies Synergistic Combination of PARP Inhibitors and Nicotinamide Phosphoribosyltransferase (NAMPT) Inhibitors in Ewing Sarcoma. Clin Cancer Res. 2017 Dec 1;23(23):7301-7311. doi: 10.1158/1078-0432.CCR-17-1121. Epub 2017 Sep 12. PMID: 28899971; PMCID: PMC6636827.
Potency is the fitted concentration of half-maximal effect.

Row | Compound | Potency
1 | Cc1noc(-c2ccc(CSCCC(=O)O)cc2)c1NC(=O)OC(C)c1ccccc1Cl (stereo not given) | inactive
2 | COc1ccnc2[nH]cc(C(=O)C(=O)N3CCN(C(=O)c4ccccc4)C[C@@H]3C)c12 | inactive
3 | CC(=O)SCC(Cc1ccccc1)C(=O)NCC(=O)OCc1ccccc1 (stereo not given) | 662 nM (active)
4 | C[C@H](O)[C@@H]1C(=O)N2C(C(=O)O)=C(S[C@@H]3CN[C@H](CNS(N)(=O)=O)C3)[C@@H](C)[C@@H]12 | inactive
5 | CN(CC(=O)N(Cc1ccc(C2CCCCC2)cc1)c1ccc(C(=O)O)c(O)c1)S(=O)(=O)c1c(F)c(F)c(F)c(F)c1F | 3320 nM (active)
6 | CC(=O)O[C@H]1C[C@@H]2CC[C@H]3[C@H]4C[C@H]([N+]5(C)CCCCC5)[C@@H](OC(C)=O)[C@@]4(C)CC[C@@H]3[C@@]2(C)C[C@H]1[N+]1(C)CCCCC1 | inactive
7 | CC(C=CC(=O)NO)=C[C@@H](C)C(=O)c1ccc(N(C)C)cc1 | 264 nM (active)
8 | N[C@H]1CN(c2c(F)cc3c(=O)c(C(=O)O)cn(C4C[C@@H]4F)c3c2Cl)CC12CC2 (stereo not given in full) | inactive
9 | CC(C=CC1=C(C)CCCC1(C)C)=CC=CC(C)=CC(=O)Nc1ccc(O)cc1 | 8550 nM (active)
10 | CC(=O)OC[C@@H]1O[C@@H](n2ccc(=O)[nH]c2=O)[C@H](OC(C)=O)[C@H]1OC(C)=O | inactive
11 | CN(C)c1ccc2cc(C(=O)N[C@@H](CCCN=C(N)CCl)C(=O)NCc3ccccc3)ccc2c1 | 1480 nM (active)
12 | Cn1c(Nc2ccc(C(F)(F)F)cc2)nc2cc(Oc3ccnc(-c4ncc(C(F)(F)F)[nH]4)c3)ccc21 | 14800 nM (active)
13 | CCC(C(=O)O)C1CCC(C)C(C(C)C(O)C(C)C(=O)C(CC)C2OC3(C=CC(O)[C@@]4(CC[C@](C)(C5CC[C@@](O)(CC)C(C)O5)O4)O3)C(C)CC2C)O1 (stereo not given in full) | 743 nM (active)
14 | O=C1c2c(O)cccc2[C@@H]([C@@H]2O[C@H](CO)[C@@H](O)[C@H](O)[C@H]2O)c2cc(CO)cc(O)c21 | inactive
15 | c1cc(CN2CCCNCCNCCCNCC2)ccc1CN1CCCNCCNCCCNCC1 | inactive
16 | CC1=C(C(=O)Nc2cc3cn[nH]c3cc2F)C(c2ccc(Cl)cc2F)N=C(c2ccnc(Cl)c2)N1 (stereo not given) | 29600 nM (active)
17 | OC[C@@H](O)[C@@H](O)[C@H](O)[C@@H](O)CO | inactive
18 | CCNC(=O)c1cc2c(-c3cc(OCCN4CCCC4)c(Cl)cc3Cl)nc(N)nc2s1 | 1180 nM (active)
19 | CC(O)(C#Cc1ccc2c(c1)N(c1nc(N)ncc1Cl)CC2)c1nccs1 (stereo not given) | 20900 nM (active)
20 | C[C@H](NCc1ccc2c(c1)nc(NC(=O)c1ccc(-c3cn[nH]c3)s1)n2CCc1ccccc1)C(C)(C)C | 418 nM (active)

Row | Compound | Potency
21 | N#CNC(=NCCCCCCOc1ccc(Cl)cc1)Nc1ccncc1 | 1 nM (active)
22 | Nc1ncn([C@@H]2O[C@H](CO)[C@@H](O)[C@@H]2O)c(=O)n1 | 9350 nM (active)
23 | FC(F)(F)c1ccc(Nc2nc3ccc(Oc4ccnc(-c5ncc(C(F)(F)F)[nH]5)c4)cc3[nH]2)cc1 | 23500 nM (active)
24 | CC(=O)O[C@@]12CO[C@H]1C[C@H](O)[C@@]1(C)C(=O)[C@H](O)C3=C(C)[C@@H](OC(=O)C(O)[C@@H](NC(=O)OC(C)(C)C)c4ccccc4)C[C@@](O)([C@@H](OC(=O)c4ccccc4)[C@@H]21)C3(C)C (stereo not given in full) | inactive
25 | CCNC(=O)Nc1ccc(-c2nc3c(c(N4CCOC[C@H]4C)n2)CCN(C2COC2)C3)cc1 | 590 nM (active)
26 | CCC[C@@H](C=O)NC(=O)[C@H](CC(C)C)NC(=O)[C@H](CC(C)C)NC(=O)OCc1ccccc1 (Cbz-Leu-Leu-[Nva]-aldehyde) | 332 nM (active)
27 | Nc1cccc2c1C(=O)N(C1CCC(=O)NC1=O)C2=O (stereo not given) | inactive
28 | COc1cc([C@@H]2c3cc4c(cc3[C@H](O)[C@H]3COC(=O)[C@@H]23)OCO4)cc(OC)c1OC | 52.6 nM (active)
29 | Cn1cc(C[C@@H](N)C(=O)O)c2ccccc21 | inactive
30 | CCC[C@H]1C[C@H](C(=O)N[C@@H]([C@@H]2O[C@@H](SC)[C@@H](O)[C@@H](O)[C@@H]2O)[C@H](C)Cl)N(C)C1 | inactive
31 | NC(=O)Nc1sc(-c2ccc(F)cc2)cc1C(N)=O | 166 nM (active)
32 | COc1cc(C(=O)NC2CCN(C)CC2)ccc1Nc1ncc2c(n1)N(C1CCCC1)CCC(=O)N2C(C)C | 5900 nM (active)
33 | COc1cc(C=CC(=O)CC(=O)C=Cc2ccc(O)c(OC)c2)ccc1O | 3030 nM (active)
34 | COc1ccc(S(=O)(=O)Nc2cc(-c3c(O)ccc4ccccc34)c(O)c3ccccc23)cc1 | 14800 nM (active)
35 | CCCCCCCN(CC)CCCC(O)c1ccc(NS(C)(=O)=O)cc1 (stereo not given) | 20900 nM (active)
36 | C=CC(=O)Nc1cccc(Nc2nc(NC3CCC(N(C)C)CC3)nc3c2ncn3C(C)C)c1 (stereo not given) | 10.5 nM (active)
37 | Cc1cnn(C)c1C(=O)Nc1cc(Nc2ccc3c(C=Cc4ccccn4)n[nH]c3c2)ccc1F | 2640 nM (active)
38 | C=C(C)[C@@H]1CC[C@]2(C(=O)O)CC[C@]3(C)[C@H](CC[C@@H]4[C@@]5(C)CC[C@H](O)C(C)(C)[C@@H]5CC[C@]43C)[C@@H]12 | inactive
39 | COc1cc(C[C@@H](CO)[C@H](CO)Cc2ccc(O)c(OC)c2)ccc1O | 2960 nM (active)
40 | O=C(Nc1nnc(-c2ccco2)o1)c1cc(-c2ccccc2)nc2ccccc12 | 16600 nM (active)
